# Experiments:
# [1] = inhibitors of PAF-induced NFkB signaling in CF airway cells, dose response, cell-based, uHTS hits, panel, cytotoxicity readout (AID 624344); conditions: CF bronchial epithelial cells, PAF-induced NFkB reporter inhibition, with PAF, run 1; at 79 µM (top of the series) unless noted
# [2] = as above; conditions: CF bronchial epithelial cells, PAF-induced NFkB reporter inhibition, with PAF, run 2; at 79 µM (top of the series) unless noted
Compound,inhibition [1],inhibition [2]
COc1ccc(/C=N/NC(=O)c2[nH]c3ccc(Br)cc3c2-c2ccccc2)cc1,88.4%,71.3%
COc1ccc(N(CCCN2C(=O)c3cccc4cccc(c34)C2=O)C(=O)c2ccncc2)cc1,5.78%,45.8%
CCOc1cccc(-c2nnc3sc(C4CCCCC4)nn23)c1,102%,116%
COc1ccc(C2CNC(=O)C2)cc1OC1CCCC1 (stereo not drawn),84.8%,81.6%
NC(=O)c1nsc(C(=O)N(c2ccccc2)C(C(=O)NCc2ccc(F)cc2)c2ccc(O)cc2)c1N (stereo not drawn),102%,108%
CCN(CC(=O)Nc1ccc(OC)cc1)C(=O)c1cc(-c2cccs2)nn1-c1ccccc1,99.6%,98.4%
Nc1nccc(SCc2ccc(Cl)cc2Cl)n1,72.7%,74.1%
O=C(NCCCSc1ccccc1)c1cc(Cl)ccc1O,106%,117%
c1cnc2ccc(-n3ccnc3)cc2c1,115%,102%
Cc1ccc(CNc2ncnc(N)c2[N+](=O)[O-])cc1,87.7%,80.8%
Cc1ccc(S(=O)(=O)N2[C@@H](c3ccc(C(C)(C)C)cc3)C(C(=O)O)=CC[C@H]2c2ccc(C(C)C)cc2)cc1,65%,115%
COc1ccc(-c2cc(NC=O)c3ncc(-c4ccc(OC)c(OC)c4)n3c2)c(OC)c1,95.1%,86.2%
Cc1cccc(CS(=O)(=O)c2ncc(Cl)c(C(=O)NCc3ccccc3)n2)c1,92.1%,88.2%
O=C(Nc1ccc2c(c1)OCCO2)c1cc(-c2ccccn2)nc2ccc(Br)cc12,6.4%,68.9%
Cc1ccc(Sc2c(C=O)c3ccccc3n2C)cc1,105%,104%
CN(Cc1ccco1)c1ncnc2ccc(-c3ccoc3)cc12,114%,101%
CN(C)CCCN(C(=O)CCOc1ccccc1)c1nc2c(F)cccc2s1,99.3%,99.1%
CC1=C(/C=C/C(C)=C/C=C/C(C)=C\C(=O)O)C(C)(C)CCC1,100%,71.7%
CC(=O)Nc1ccc(Nc2nc(-c3sc(NC(C)=O)nc3C)cs2)cc1,103%,110%
Cc1ccc(C(=O)Nc2cccc(C(F)(F)F)c2)cc1NC(=O)c1ccno1,86.8%,111%
NC(N)=NN=C(c1ccc(F)cc1)c1ccc(C(F)(F)F)cc1,108%,117%
COc1cc2c(Cc3ccccc3)cncc2cc1O,107%,96.3%

Compound,inhibition [1],inhibition [2]
CCC1=Nc2cc(C(=O)NCc3ccco3)ccc2Sc2ccc(C)cc21,99.5%,92.2%
COc1ccc(CNc2nn3c(-c4cccc(C(=O)N(C)C)c4)cnc3s2)cc1,113%,104%
O=C(Nc1cccc(-c2cnc3ccccc3n2)c1)c1cccc(NC(=O)c2ccco2)c1,98.6%,96.6%
CC(=O)c1ccc(NC(=O)Nc2ccc3c(c2)N(C)C(=O)CS3)cc1,98.3%,106% [at 19.8 µM]
O=C(Nc1ccc(OCC(=O)N2CCOCC2)cc1)c1cncc(Br)c1,90.4%,98.9%
CCOC(=O)c1c(C)[nH]c(C(=O)N/N=C/c2ccc(Br)cc2)c1C,89.5%,83.1%
S=c1[nH]nc(-c2ccncc2)n1/N=C/C(Cl)=C\c1ccccc1,101%,109%
COc1ccc(-c2cc(=O)oc3cc(OC(=O)C4CCCCC4)c(Cl)cc23)cc1,117%,102%
O=S(=O)(Nc1nc2ccccc2nc1N1CCN(c2ccccc2F)CC1)c1ccc(Cl)cc1,96.7%,111%
O=C(Nc1ccccc1)Nc1ncc([N+](=O)[O-])s1,108%,96.7%
c1nc(N2CCOCC2)c2c3c(sc2n1)CCCC3,98.5%,107%
CC(C)C[C@H](CO)Nc1nc(Nc2cccc(Cl)c2)c2ncn(C(C)C)c2n1,112%,100%
COC(=O)N1C(=O)[C@@](c2ccc(OC)cc2)(C(C)C)N1C(=O)OC,101%,102%
CC1(Cc2ccc(Cl)cc2)C(=O)Nc2ccc(-c3cccnc3)cc21 (stereo not drawn),107%,102%
O=S1(=O)CCC(NC(=S)SCCOc2ccccc2)C1 (stereo not drawn),99.3%,108%
Fc1ccc(-n2cc(-c3ccccc3)c3c(N4CCOCC4)ncnc32)cc1,110%,102%
Cc1ccsc1CN(C)c1ncnc2ccc(-c3ccoc3)cc12,91.6%,93.8%
Nc1nc(N)nc(-c2cc(O)ccc2O)n1,105%,116%
NC(=O)c1sc2nc3c(c(-c4ccco4)c2c1N)CCCC3,114%,101%
COc1cc(CCc2ccccc2)c(C(=O)O)c(O)c1C/C=C(/C)CCC=C(C)C,104%,114%
COc1ccc(-c2ccccc2[C@H]2[C@@H]3C=CC[C@@H](C)[C@@H]3C(=O)N2Cc2ccccc2)cc1,102%,108%
CCOC(=O)c1ccc(-n2[nH]c(-c3ccccc3)cc2=O)cc1,113%,93.3%
